Measurements published in PubChem BioAssay AID430 (Sanford-Burnham Center for Chemical Genomics, 2006).
Screen size: about 63,000 compounds; about 1,100 (1.7%) were called active. Shown is part of a subset that was picked to be rich in actives. Measured potencies and affinities stand elsewhere. Values without a mark were called inactive. Cut-off read from the data, not from the text of the source: active = cytotoxicity above about 50%; inactive = the rest.

assay: cytotoxicity in HPDE-C7 cells, cell-based, fluorescence, HTS (AID 430); conditions: HPDE-C7 pancreatic duct cells viability, at 10 µM, hits give high values;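 note: cells exposed to compound for 48 hours before viability readout; 0% = vehicle and 100% = reference cytotoxic drug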

Row | SMILES | cytotoxicity
1 | COc1ccccc1C1C=C(c2ccc(C)cc2)Nc2nnnn21 (stereo not drawn) | -0.5%
2 | COc1ccc(N2CCN(CC(=O)Nc3nnc(-c4ccccc4)s3)CC2)cc1 | 50.3% (active)
3 | CN(C)C(=O)N1CCC(C(=O)NCc2ccc(F)cc2)CC1 | -10.1%
4 | CCCN(C(=O)Cc1nc(N)n[nH]1)C1(C(=O)Nc2c(C)cccc2C)CCCCC1 | -7.4%
5 | CCCC(=O)Nc1ccccc1-c1nnn(CC(=O)Nc2ccc(OC)cc2)n1 | -30.9%
6 | O=C1C(c2ccncc2)=C(O)c2ccccc21 | -1.4%
7 | CCOC(=O)CSc1nc(C)cc(=O)[nH]1 | 1.4%
8 | COc1ccc(CCN2CC(C#N)=C3c4cc(OC)c(OC)cc4CCN3C2)cc1OC | -1.5%
9 | COCCNC(=O)c1cc2c(=O)n3cccc(C)c3nc2n1C | 52.8% (active)
10 | CCc1c(C)nc2ncnn2c1N1CCC(C(=O)N2CCN(c3ccc(F)cc3)CC2)CC1 | -1.9%
11 | COc1ccccc1-c1nnc2n1N=C(C)CS2 | -3.3%
12 | COc1cccc(Oc2cn[nH]c2-c2ccc(OC)cc2O)c1 | 72.7% (active)
13 | Cc1csc(NC(=O)CSc2ncnc3c2cnn3-c2ccccc2Cl)n1 | 19.7%
14 | Cc1cccc(S(=O)(=O)C(C#N)c2nc3ccccc3nc2N2CCCC2)c1 (stereo not drawn) | -7.1%
15 | c1ccc(COc2ccc(Nc3ncnc4nc[nH]c34)cc2)cc1 | -3.8%
16 | O=C(O)c1cccc(CN2C(=O)SC(Nc3ccccc3)C2=O)c1 (stereo not drawn) | -3.2%
17 | O=C(c1cc2cc(Cl)ccc2oc1=O)N1CCCC1 | -1.3%
18 | CNCCOCC(O)CSc1ccccc1 (stereo not drawn) | 1.2%
19 | COC(=O)c1ccccc1NC(=O)CN1CCN(C(=O)c2ccco2)CC1 | 4.2%
20 | CC(=O)/C=C(/C)NC(Cc1c[nH]c2ccccc12)C(=O)O (stereo not drawn) | 2.1%
21 | CC(C)CCOCC1CC2(CC(C)(c3csc(N)n3)OC2=O)C(=O)O1 (stereo not drawn) | -2.2%
22 | COc1ccccc1N1CCN(Cc2cc(Br)c(O)c3ncccc23)CC1 | 5.1%
23 | FC(F)(F)c1ccc2c(c1)nc1n2CCCC1 | -20.5%
24 | O=C(O)CCC1COc2ccccc2O1 (stereo not drawn) | -3.3%
25 | CCCN(CCO)Cc1cccc(Cl)c1 | 6.6%

Row | SMILES | cytotoxicity
26 | CCn1c(SCC(=O)Nc2nc3ccccc3s2)nnc1-c1ccc(OC)cc1 | 58.5% (active)
27 | Cn1c(=O)c2c(SC3CCCC3)nc(CC(C)(C)C)nc2n(C)c1=O | -9%
28 | Cc1ccc(C2CC(=O)NC(SCc3ccccc3)=C2C#N)o1 (stereo not drawn) | 10.6%
29 | COc1ccc(NC(=O)CSc2nnc(CNC(=O)c3ccco3)o2)c(OC)c1 | -0.9%
30 | CCOC(=O)CSC1=NC(=O)CS1 | -7%
31 | C=CCn1c(SCC(=O)NC(=O)NCc2ccco2)nc2sc(CC)cc2c1=O | 57.6% (active)
32 | CCCn1c(Sc2nnnn2-c2ccccc2)n[nH]c1=O | -7.4%
33 | CC(=O)Oc1cc2c(C(C)=O)coc2c2ccccc12 | 4.5%
34 | COC(=O)c1ccccc1NS(=O)(=O)c1ccc2c3c(cccc13)C(=O)N2 | 24.2%
35 | C=C(C)COc1ccc(-c2n[nH]c(C)c2Oc2ccccc2OC)c(O)c1 | 61.3% (active)
36 | CCOC(=O)C1=C(C)NC(C)=C(C(=O)OCC)C1c1ccc(OC)cc1 | 11.1%
37 | COc1ccccc1S(=O)(=O)Cc1ccc(C(=O)NC(C)c2ccc3c(c2)OCCO3)o1 (stereo not drawn) | -4.2%
38 | c1ccc2nc3c(nc2c1)sc1nc2ccccc2n13 | -6.8%
39 | O=C(CN1CCC(NC(=O)c2ccc(F)cc2)CC1)NCc1ccccc1F | -5.6%
40 | CSCSC1=C(C#N)C(c2ccccc2Cl)C(C(C)=O)=C(C)N1 (stereo not drawn) | 21.5%
41 | CC(=O)C1=C(C)NC(SCC(=O)c2ccccc2)=C(C#N)C1CC(C)C (stereo not drawn) | 8.5%
42 | Cc1c(/C=N/n2cnnc2)c2ccccc2n1C | 5.2%
43 | CCOc1ccc(-c2nc(CSCC(=O)N3CCN(C(=O)c4ccco4)CC3)c(C)o2)cc1 | -10.8%
44 | O=C(c1ccc(Br)s1)N1CCN(Cc2ccc3c(c2)OCO3)CC1 | 11.8%
45 | Cn1c(=O)c(=O)n(C)c2cc(S(=O)(=O)N3CCN(c4cccc(C(F)(F)F)c4)CC3)ccc21 | 71.5% (active)
46 | O=C1c2ccccc2-c2onc3ccc(NCc4ccco4)c1c23 | 62.1% (active)
47 | O=C(O)C1C2C=CC3(CN(Cc4ccco4)C(=O)C13)O2 (stereo not drawn) | -6.3%
48 | COC(=O)C1(C)NC(c2cccs2)C2C(=O)N(c3ccc(F)cc3)C(=O)C21 (stereo not drawn) | 3.3%
49 | O=C(CN1CCOc2ccccc21)N1CCCC1 | 4.1%
50 | O=C(N1CCN(c2ccccn2)CC1)N1c2ccccc2Sc2ccccc21 | 66.7% (active)

Row | SMILES | cytotoxicity
51 | Cc1cc(N2CCN(C/C=C/c3ccccc3)CC2)n2ncnc2n1 | -6.5%
52 | COc1ccc(C2C(C(C)=O)=C(O)C(=O)N2C)c(OC)c1 (stereo not drawn) | 6.1%
53 | Cc1ccc(S(=O)(=O)CCc2nnc(NC(=O)c3cnccn3)s2)cc1 | -8.2%
54 | O=C(Nc1ccc(Cl)c(Cl)c1)N1CCSC1c1ccco1 (stereo not drawn) | 62.5% (active)
55 | CCc1ccc(-c2nc(CN3CCCC(C(=O)NCCc4ccc(OC)c(OC)c4)C3)c(C)o2)cc1 (stereo not drawn) | 7%
56 | C=C(C)c1cccc(C(C)(C)NC(=O)N2CCOCC2)c1 | 7.9%
57 | COc1cccc(-c2cc(C(F)(F)F)nc(N3CCN(c4ccccc4)CC3)n2)c1 | 72.4% (active)
58 | O=C(O)c1ccc(OCc2occc2C(=O)O)cc1 | -2.7%
59 | COc1ccccc1-c1nnc(SCC(=O)Nc2c(Cl)cccc2Cl)o1 | -1.3%
60 | CCOC(=O)c1cccc(NC(=O)c2cnc3ccccc3n2)c1 | 0.8%
61 | COc1ccc(CNC(=O)C2CCNCC2)cc1 | -3.8%
62 | CCCC(=O)NCCCc1nc2ccccc2n1CC | -20.4%
63 | CCOC(=O)c1[nH]c(C)c(C(=O)Nc2ccc(Cl)cc2)c1C | -8.4%
64 | CCOc1cc(C#N)c(NC(=O)c2cccnc2)cc1OCC | 51.5% (active)
65 | COc1ccc(C2CC(c3ccccc3)Nc3nc(NC(=O)c4ccco4)nn32)cc1 (stereo not drawn) | -5.5%
66 | COc1ccc(-n2nnc3c(SCC(=O)NCC4CCCO4)ncnc32)cc1 (stereo not drawn) | -2.3%
67 | CCC1(COC(NC(=O)c2cccnc2)(C(F)(F)F)C(F)(F)F)COC1 | -0.9%
68 | CCCc1nc2sc3c(SCC(=O)NCc4ccco4)ncnc3c2c2c1CCC2 | 59% (active)
69 | CN(C)c1ccc(-c2nn3c(-c4ccc(Cl)cc4Cl)nnc3s2)cc1 | 60.2% (active)
70 | Cc1ccc(S(=O)(=O)Nc2cccc(-c3cn4ccsc4n3)c2)cc1 | 52.4% (active)
71 | COc1cccc(C2=NOC(C(=O)NCc3ccccn3)C2)c1 (stereo not drawn) | -11.7%
72 | COc1ccc(NC(=O)C2CC(c3ccc(OC)c(OC)c3)=NO2)cc1OC (stereo not drawn) | -6.6%
73 | O=C1CC(N2CCN(c3ccccc3)CC2)C(=O)N1c1ccc2c(c1)OCCO2 (stereo not drawn) | -4.9%
74 | O=C(CSc1nnc(-c2cccs2)o1)N1CCCc2ccccc21 | -17.8%
75 | CC(=O)Nc1ccc(S(=O)(=O)N2CCCc3ccccc32)cc1 | 37.8%

Row | SMILES | cytotoxicity
76 | COc1ccccc1CC(=O)N1CCN(c2cccc(C(F)(F)F)c2)CC1 | -10.2%
77 | CCOC(=O)c1cnn2c(C)cc(-c3ccc(F)cc3)nc12 | -7.6%
78 | CCOC(=O)c1ccc2c(c1)nc(SCc1cn3ccsc3n1)n2CC | 19.7%
79 | Nc1ccccc1-c1nnc(SCc2ccccc2F)[nH]c1=O | 3.6%
80 | CCOc1nc2ccccc2nc1NS(=O)(=O)c1ccccc1 | 0.8%
81 | Cc1cc(NC(=O)c2cc(-c3cccs3)nc3ccccc23)no1 | 13.3%
82 | COCCn1c(SCC(=O)Nc2nnc(C)s2)nnc1-c1cc2ccccc2cc1O | 7.4%
83 | CN(C)c1ccc(C2C=C(c3ccc(Cl)cc3OC(F)F)Nc3ncnn32)cc1 (stereo not drawn) | 52.1% (active)
84 | CC1(C)Cc2c(C#N)c(SCC(=O)c3ccccc3)nc(N3CCOCC3)c2CO1 | -5.6%
85 | O=c1c2c3nc4ccccc4nc3n(/N=C/c3ccco3)c2ncn1CCC1=CCCCC1 | 23%
86 | CCCn1nc(NC(=O)c2cccs2)c2cc3cc(OC)ccc3nc21 | -7.4%
87 | CCNc1sc(C(=O)c2cccs2)c(N)c1C#N | -12.7%
88 | Cc1cnc(-c2nnc(N(C)C(=O)C3CCCO3)s2)cn1 (stereo not drawn) | -5.4%
89 | Cc1cccc(NC(=O)Cn2c(C)c(C#N)c3ccccc32)c1C | -4.9%
90 | CCn1c(C(O)c2ccccc2)nc2ccccc21 (stereo not drawn) | -4.3%
91 | O=c1ccnc(S/C=C/c2ccccc2)[nH]1 | -11.2%
92 | Cc1ccc2cc3cc(C(=O)N4CCN(C(=O)c5ccco5)CC4)sc3nc2c1 | -0.9%
93 | O=C(CN1C(=O)c2ccccc2S1(=O)=O)Nc1ccc(S(=O)(=O)N2CCCCC2)cc1 | -22%
94 | CC(C)NC(=O)Cn1c(SCC(=O)N2CCCc3ccccc32)nc2ccccc21 | -5.8%
95 | CC(C)Nc1nc(-c2ccccc2)nc(-n2ccnc2)n1 | 58.3% (active)
96 | COc1ccc(C(=O)CSc2nnc(-c3ccc(C)cc3)o2)cc1 | -8.2%
97 | COC(=O)Nc1nc2ccc(Sc3ccccc3)cc2[nH]1 | 60.6% (active)
98 | CC(C)C[C@H](NC(=O)OC(C)(C)C)c1nnc(SCc2cccc(F)c2)o1 | -12%
